PubChem BioAssay (NCATS)
Inconclusive results are not listed. Active and inactive are the calls of the source. The call rests on the fitted dose curve; in most records, active means well fitted inhibition curve with a large enough effect; inconclusive means small, poorly fitted or top-dose-only effect; inactive means flat fitted curve, though single readings scatter.

Target: Tyrosyl-DNA phosphodiesterase 1 (Homo sapiens) (UniProt Q9NUW8)
Experiment: Confirmation Assay for Inhibitors of Tyrosyl-DNA Phosphodiesterase (TDP1) (AID 489007); further: nearly all actives have a fitted effect of over 40% in size
Details: recombinant human TDP1 enzymatic activity, dose-response
In short: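 AlphaScreen assay of tyrosine-FITC cleavage from a biotinylated DNA substrate (15 nM) by E. coli-expressed human Tdp1 (1 nM). Sequence: compound preincubation 15 min, reaction 5 min, bead detection 10 min, all at room temperature. No-enzyme wells give maximum signal.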
Potency means the concentration at half of the fitted maximal effect.

Tyrosyl-DNA phosphodiesterase 1 (Homo sapiens), sequence (Q9NUW8 whole entry, looked up): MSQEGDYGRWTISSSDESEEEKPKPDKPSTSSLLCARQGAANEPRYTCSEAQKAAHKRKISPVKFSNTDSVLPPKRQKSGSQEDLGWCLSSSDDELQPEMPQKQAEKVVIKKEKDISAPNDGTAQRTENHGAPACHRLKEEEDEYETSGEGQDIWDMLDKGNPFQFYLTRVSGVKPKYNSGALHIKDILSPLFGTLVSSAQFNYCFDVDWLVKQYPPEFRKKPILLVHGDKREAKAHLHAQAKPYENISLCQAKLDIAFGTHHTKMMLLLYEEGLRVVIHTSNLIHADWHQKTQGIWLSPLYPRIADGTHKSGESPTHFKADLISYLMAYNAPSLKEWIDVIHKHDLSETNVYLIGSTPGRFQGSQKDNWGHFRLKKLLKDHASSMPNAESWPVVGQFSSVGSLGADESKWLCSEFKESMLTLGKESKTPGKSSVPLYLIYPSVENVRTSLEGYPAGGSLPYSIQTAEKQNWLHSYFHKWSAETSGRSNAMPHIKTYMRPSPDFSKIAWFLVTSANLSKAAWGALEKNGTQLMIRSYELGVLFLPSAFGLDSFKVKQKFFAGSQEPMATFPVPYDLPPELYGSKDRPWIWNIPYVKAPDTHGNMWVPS

## Cc1ccccc1-c1cncnc1N(C)Cc1ccco1
  Potency: 3.16 µM (active)
